# From the supplement of paper PMC3334620
# The full ranking holds about 33,000 sequences; the median of “E-score (-0.5 to 0.5)” is about -0.032, and the highest 2% start at about 0.36. Many of the other results were omitted from the sample, so the highest values are more common in it than they were.
# Molecular target: T1, Sko1 (UniProt Q02100)
# T1 sequence: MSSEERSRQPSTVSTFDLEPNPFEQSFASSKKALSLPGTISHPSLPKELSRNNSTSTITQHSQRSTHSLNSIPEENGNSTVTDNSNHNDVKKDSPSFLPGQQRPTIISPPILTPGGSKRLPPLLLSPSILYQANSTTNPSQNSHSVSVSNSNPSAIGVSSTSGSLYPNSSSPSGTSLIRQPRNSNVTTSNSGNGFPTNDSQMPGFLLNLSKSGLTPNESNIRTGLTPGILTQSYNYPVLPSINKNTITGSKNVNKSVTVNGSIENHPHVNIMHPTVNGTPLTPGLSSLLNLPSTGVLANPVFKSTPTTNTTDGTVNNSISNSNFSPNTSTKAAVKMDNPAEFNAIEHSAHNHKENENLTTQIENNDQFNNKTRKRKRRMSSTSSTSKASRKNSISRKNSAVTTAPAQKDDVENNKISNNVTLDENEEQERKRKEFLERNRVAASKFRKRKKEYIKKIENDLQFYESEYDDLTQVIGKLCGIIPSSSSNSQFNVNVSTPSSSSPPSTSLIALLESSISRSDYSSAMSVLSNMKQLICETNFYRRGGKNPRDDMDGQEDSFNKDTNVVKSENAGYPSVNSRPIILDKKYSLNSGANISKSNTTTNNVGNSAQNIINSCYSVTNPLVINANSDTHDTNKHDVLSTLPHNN
# Assay: PBM E-score (8-mer binding enrichment) (E-score (-0.5 to 0.5)); higher = stronger / more preferred TF binding
# Settings: protein concentration: 200 nM; construct: GST-full length
# Description: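 Universal 'all 10-mer' protein binding microarrays (Agilent AMADID 015681) probed with GST-tagged S. cerevisiae TFs (full-length or DBD) made by in vitro transcription/translation (PURExpress), about 100-200 nM. Bound TF was detected with fluorescent anti-GST. Each ungapped 8-mer (which stands for itself and its reverse complement) is scored by the PBM enrichment score (E-score), a modified Wilcoxon-Mann-Whitney statistic from -0.5 to +0.5, computed with the Universal PBM Analysis Suite. Scale: above 0.35 generally sequence-specific binding.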
row,Sequence,PBM E-score
1,AACACGAA,0.187
2,ACACGGAG,-0.13
3,ACCCTGAT,-0.0969
4,ACGTAACA,0.464
5,AGGACGTA,0.374
6,ACGTGACC,0.292
7,GTAATATA,0.374
8,ACCTAACT,0.0945
9,AGGTAGTG,-0.0666
10,TACGCCTA,0.208
11,TCATTTCA,0.181
12,CGATGACA,0.283
13,CAATCTGG,-0.104
14,GCGCGTCA,0.424
15,GACCACAA,-0.165
16,ATTGGAGA,0.0978
17,ATACGCAG,0.296
18,AAGGTGCT,-0.238
19,AAGTAAGC,0.0436
20,CATACGCG,0.246
21,GGTGACGA,0.422
22,GTCGCGTA,0.363
23,GATACGCA,0.351
24,GACACTGC,-0.0761
25,AGTAAACA,0.0928

row,Sequence,PBM E-score
1,AGGTGTTC,-0.0318
2,ATCGTCAC,0.385
3,AGCGAACC,0.0124
4,AGTCGTTA,0.0683
5,ACGTGGAC,0.33
6,CCACCGAA,-0.00284
7,GTCGTAAA,0.282
8,CCGCTGAG,-0.29
9,CTCTAGGA,-0.335
10,CGTATGTC,0.321
11,CTTCTCAA,-0.04
12,AGCGTAGA,-0.0243
13,GGTCACGA,-0.0631
14,ATGTAATA,0.376
15,GTGACAAA,0.167
16,ATGTCAGG,0.0993
17,ACGTCAAA,0.447
18,AGTAATCA,0.0126
19,AACGTCAG,0.429
20,ACGTAAAC,0.459
21,ACGTGTGG,0.395
22,AATACGTA,0.482
23,CGTAATCC,0.405
24,ACGTACCT,0.377
25,TCGTACAA,0.206

row,Sequence,PBM E-score
1,CCACTGTC,-0.185
2,GTTACATA,0.251
3,AATCGTTA,0.23
4,AATTGCGG,-0.172
5,GCAAACCA,-0.0509
6,GGTCGTGA,0.0516
7,CGTCTGCC,-0.00999
8,CGATGACC,0.0462
9,AGGTGACG,0.388
10,GTCTGATA,-0.114
11,AGCTTTGC,-0.179
12,ATCATTAA,0.239
13,GAGACGGA,-0.0605
14,CGGGGCGC,-0.313
15,AAATTGGA,0.0977
16,GGGTTGTA,-0.19
17,CCAGTGGG,-0.107
18,ACTCGTCC,0.0764
19,AGAAACAT,0.152
20,CCAAAGAC,-0.098
21,ATGTGTTG,0.203
22,GCCATCCC,-0.319
23,CCGTCAGC,-0.127
24,GACTTTGC,-0.117
25,AACTTTAC,0.171

row,Sequence,PBM E-score
1,CCATTGAG,0.00857
2,AGTATATA,0.254
3,CCCGTAAA,-0.102
4,CCACGTCA,0.477
5,AAATATTA,0.295
6,ATAATTAA,0.285
7,GGAGCTAC,-0.112
8,CCCACGTA,0.39
9,ACAATAGC,-0.0393
10,TCGTCAAA,0.281
11,ATACGCCC,-0.0909
12,AATTTCAC,-0.0415
13,GGCCTCAC,-0.0829
14,GCGTAAAC,0.281
15,CGATTACC,-0.0987
16,CTCCGTAA,0.0488
17,CTGGATGC,-0.36
18,ACCGTAAA,0.206
19,CAGTGACC,-0.18
20,CCGTGTCG,-0.319
21,AAAGACTA,0.026
22,ACGTCACC,0.489
23,GAGATCCC,-0.171
24,GTTACTGA,0.173
25,ATACGTTG,0.391

row,Sequence,PBM E-score
1,GCGTACTA,0.232
2,CACGATGG,-0.0649
3,AGTAATTA,0.263
4,ATGACACC,0.26
5,AGCAGGGC,-0.225
6,AATTACTA,0.195
7,ACTAATGG,0.00996
8,ATAGTTAC,0.212
9,GTCGTAGA,0.166
10,CATATCCA,-0.129
11,ACTGCCTG,-0.0718
12,ACGCAACG,0.377
13,AGGTCACG,0.0716
14,AGACGCAC,0.104
15,CATTCGTA,0.317
16,AACGTAAC,0.441
17,CAAACGTA,0.416
18,ATCGCGTA,0.326
19,ACCACGTC,0.363
20,ATACGTGG,0.429
21,GCACTGCA,0.0142
22,CGCCCTGC,-0.236
23,ACGTTAGG,0.244
24,CGGCGTGA,-0.0945
25,GGACCCTA,-0.273

row,Sequence,PBM E-score
1,GTTCCGCA,0.00536
2,ACGTGGTA,0.391
3,CGCGTAAA,0.311
4,GATGACGA,0.474
5,AAGACTGT,-0.142
6,AAGGGAGG,-0.244
7,CCCACGTC,0.402
8,ATCTCTAC,0.106
9,CCGTGACC,-0.28
10,AGAACGTC,0.314
11,TCGTACGA,0.282
12,GCTCTAAA,0.0432
13,ACACGTAC,0.419
14,ACGTATAA,0.457
15,AATTTAGC,0.187
16,ACGTGAAC,0.311
17,GTGCATGA,0.133
18,CCGTCTTA,0.00816
19,ATTCGTAA,0.433
20,AGGCAATG,0.00123
21,GTCTCAAA,-0.0308
22,AAACGTTA,0.3
23,AGGTAAAT,0.131
24,CATCGTCG,-0.16
25,AATGACCG,0.0453

row,Sequence,PBM E-score
1,CCGTGTGA,-0.0471
2,CCGTATCG,-0.171
3,GGGGCGGA,-0.338
4,GCACGCAA,0.252
5,ACCTGTGA,0.115
6,ATCGGTGC,0.105
7,ATCATAGA,0.205
8,AAATCAGG,0.0636
9,CGGACGCA,-0.121
10,TCGTCAGA,0.307
11,AATACGTG,0.458
12,CTTCGTCA,0.412
13,CAACAACC,-0.0035
14,TACCATCA,-0.0837
15,CTGAATAC,0.15
16,TAGTGGAA,-0.149
17,CCAGAGAA,0.0433
18,CTGATGTC,0.173
19,ACGTGTTA,0.434
20,CAATAGTC,-0.085
21,CGTAATAG,0.435
22,CACGAATA,0.265
23,AAGCTCGG,-0.169
24,CGACGTAC,0.412
25,ATGATGAG,0.275

row,Sequence,PBM E-score
1,CACGTCTA,0.314
2,ACTAGAGA,-0.0523
3,ACACGTGC,0.346
4,ACCGGGTG,-0.224
5,AAATGATT,0.263
6,TATTACAA,0.221
7,CGACGTTA,0.337
8,GAGACGAA,-0.0289
9,AGGGGAGC,-0.294
10,GTTACTCA,0.0403
11,GTCCAGTA,-0.0738
12,CCGCTTCC,-0.273
13,AAGGTTTA,-0.0389
14,AGAGGTAG,-0.178
15,ACGTAACC,0.469
16,AATGGCGT,0.387
17,CGTCAGTC,0.375
18,AAACGTAA,0.462
19,TTTTAAAA,0.233
20,AAGTACGC,0.193
21,GCGTTTTA,0.125
22,CATCATAC,0.377
23,TCGTAAGA,0.199
24,AAACAGTA,0.14
25,CCCGTAAC,-0.105

row,Sequence,PBM E-score
1,AGCACGTG,0.397
2,GAGATCGA,0.0574
3,GCCTAGAA,-0.121
4,GCGTCCAC,-0.0966
5,GAGCAGAC,-0.0861
6,TCACAAGA,-0.00762
7,ACGTCAGA,0.479
8,ACACTACA,0.167
9,ATTCTAGG,0.0401
10,CTGATCCC,-0.269
11,AGTCACCC,-0.145
12,CTTTGGAA,-0.0181
13,AACGTGAA,0.14
14,GCGACGAA,0.0338
15,CGAACGTA,0.361
16,AAGTGTAG,0.0389
17,GGTATGAC,0.183
18,AACGAAAT,0.261
19,CCTGTGCC,-0.224
